# In the supplement of paper PMC3334620:
# Whole data set: some 33,000 sequences, median “E-score (-0.5 to 0.5)” near -0.016, cut for the highest 2% near 0.32. The entries come from a sample that favours the highest values as a whole.
# Biological target: T1, Stp1 (UniProt B3LFK1)
# T1 sequence: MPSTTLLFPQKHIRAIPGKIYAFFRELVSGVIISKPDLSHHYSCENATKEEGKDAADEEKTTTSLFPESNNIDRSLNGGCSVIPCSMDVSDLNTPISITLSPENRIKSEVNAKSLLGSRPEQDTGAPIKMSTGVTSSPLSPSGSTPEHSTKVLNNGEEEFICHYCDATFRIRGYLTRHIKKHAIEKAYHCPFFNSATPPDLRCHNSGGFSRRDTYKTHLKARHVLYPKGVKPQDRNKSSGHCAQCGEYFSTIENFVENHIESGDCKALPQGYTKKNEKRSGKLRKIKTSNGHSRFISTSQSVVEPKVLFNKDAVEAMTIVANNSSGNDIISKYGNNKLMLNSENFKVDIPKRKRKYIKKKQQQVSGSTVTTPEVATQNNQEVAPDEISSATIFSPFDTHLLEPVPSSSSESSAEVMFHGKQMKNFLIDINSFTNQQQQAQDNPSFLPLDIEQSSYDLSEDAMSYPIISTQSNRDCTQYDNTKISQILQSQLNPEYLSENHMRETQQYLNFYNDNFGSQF
# Experiment: PBM E-score (8-mer binding enrichment) (E-score (-0.5 to 0.5)); higher = stronger / more preferred TF binding
# Conditions: protein concentration: 200 nM; construct: GST-full length
# Protocol: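 Universal 'all 10-mer' protein binding microarrays (Agilent AMADID 015681) probed with GST-tagged S. cerevisiae TFs (full-length or DBD) made by in vitro transcription/translation (PURExpress), about 100-200 nM. Bound TF was detected with fluorescent anti-GST. Each ungapped 8-mer (which stands for itself and its reverse complement) is scored by the PBM enrichment score (E-score), a modified Wilcoxon-Mann-Whitney statistic from -0.5 to +0.5, computed with the Universal PBM Analysis Suite. Scale: above 0.35 generally sequence-specific binding.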
row,Sequence,PBM E-score
1,GGCGCCCC,0.284
2,GCCCCTAA,-0.229
3,AGTTGAGA,-0.0601
4,AGTTGACC,-0.0773
5,GCACGAAA,0.326
6,AATGTCAC,0.136
7,GTTAAGAA,0.0825
8,AACGCGGG,0.184
9,GGCGCTAA,0.37
10,CAGCCGTA,0.306
11,ATCACGGC,0.351
12,AATAGAGG,-0.00072
13,ATTGCCGC,0.418
14,AGTACTTG,0.142
15,CTTGGCAA,-0.119
16,CAAGGCGA,0.194
17,AAAAGGCA,0.359
18,AGAACGCT,-0.11
19,AATAAATA,0.35
20,CCTCGGAA,-0.0641
21,ATCGGCTA,-0.108
22,CGGCGAAA,0.354
23,AGTGTGGC,0.068
24,ATGTCGCA,0.0188
25,CTCACCCC,0.0927

row,Sequence,PBM E-score
1,CCCATGCC,-0.0109
2,GGTATCCA,0.0649
3,CCATACGG,0.395
4,ATGCGGAA,0.164
5,CGCCGCGA,0.379
6,GCCTACAC,-0.0439
7,ACCGGCGC,0.3
8,ATGGCTAG,0.0312
9,AGGGCACT,0.239
10,ACACGGAC,0.217
11,AGTCGCCA,-0.199
12,AAGCAGGA,-0.113
13,TATCTCCA,0.103
14,TGGCGCCA,0.26
15,GGCATTAA,0.319
16,CGCATTAA,0.144
17,AAGGCGGT,0.105
18,AAAATGCA,-0.0731
19,ATTCTTCG,0.00242
20,CCGCGCAG,0.221
21,ATCTCCTC,-0.209
22,ACGCCGCC,0.355
23,CAAAGACG,0.0347
24,CGGCGTAG,0.335
25,TAGCCGGA,-0.0486

row,Sequence,PBM E-score
1,CAGGCGCC,0.286
2,AGCCGCGA,0.159
3,AACGGGGC,0.186
4,CGATTAGA,0.083
5,GGCCGCCC,-0.0498
6,AGGCGCTC,0.137
7,AGATGCCG,0.397
8,ACACGGAG,0.295
9,GGAAAGGA,-0.0901
10,AACTGTCA,-0.0285
11,ATGGCTCG,-0.0567
12,ACACAAGT,0.00705
13,CAAAACGC,0.322
14,AGGCTCAG,-0.0826
15,GGTGAGGA,0.0236
16,AGCGCCTA,0.182
17,CAGGGGGG,-0.469
18,AATTCTCC,0.0125
19,TATAGAGA,0.0248
20,CTGGCGCC,0.314
21,GCCTCGAC,0.0115
22,GTCGGCAC,0.172
23,GGGGCGCA,0.126
24,CCGGCGCC,0.367
25,ATGCGGCC,0.331

row,Sequence,PBM E-score
1,ATGCGCCC,0.158
2,ATAAAGGA,-0.201
3,AAAGGTAC,-0.00049
4,AAGAGTAC,-0.0411
5,AGGAGGCG,0.201
6,AGTACGGC,0.436
7,AGTTCTAA,-0.0232
8,TAATAGCA,-0.0461
9,ATTGCTAA,0.0687
10,CACGCGGC,0.459
11,GCCGCATA,0.457
12,GAAGGCAC,0.368
13,ATTCCGTA,0.106
14,GGACTACC,-0.286
15,CCGTGCGA,0.415
16,CAAGGCAC,0.356
17,TAGCCGCA,0.348
18,ATTGCGCG,0.32
19,AAACGCCG,0.428
20,AAGGCAAA,0.247
21,CTCGCCAC,-0.0166
22,ACATGCCG,0.369
23,AGCGGCAC,0.457
24,AGCGGCCT,0.0372
25,GCATGGCA,0.375

row,Sequence,PBM E-score
1,ACCGCAAC,-0.0924
2,CAGACCCC,-0.381
3,CTTGCTCC,-0.0209
4,AGCGGCAA,0.321
5,GTCGACTA,0.157
6,GTATACCA,0.0622
7,AGCATTAA,-0.0764
8,CCGACCAG,-0.144
9,ATGCCTTG,0.274
10,GATGCAGA,-0.0503
11,AGGGATTG,-0.0197
12,CAAGAGCC,0.21
13,ACGGCATC,0.48
14,CATAGACA,0.0911
15,ACGGGGCT,-0.161
16,CGATTCCG,-0.0394
17,CCGTGCGC,0.433
18,ATTAGATA,0.11
19,AACGGCAT,0.451
20,CCCCTGCC,-0.198
21,ATGGCAAA,0.197
22,CGGGCACC,0.237
23,CACGCACG,0.203
24,CTAGAGAA,0.23
25,AAAAGCCC,-0.145

row,Sequence,PBM E-score
1,CTTCAGAC,-0.00198
2,GGGCATAC,-0.00074
3,ATTCTACA,0.221
4,GACACTCC,0.0152
5,CCTGCGGA,0.0839
6,AGGCCGGG,-0.163
7,TATAGCGA,-0.151
8,GAGGCCGC,0.095
9,ACGTAGTA,0.103
10,CGTAGGAA,-0.0469
11,GCAGGCAC,0.0604
12,CATTGCCC,0.0291
13,CGATAAAC,0.0166
14,CTCAGTCC,-0.195
15,ACACACTG,-0.0947
16,GAGAACAA,0.145
17,ATGGCGGC,0.158
18,ATTGTGCA,0.162
19,CCTAACAC,0.067
20,CCCTTGCA,-0.163
21,AGATTTCC,-0.00021
22,ATGCGGTC,0.0837
23,AACGCTCT,-0.216
24,CAATTAGG,0.104
25,ATGTGCCG,0.377

row,Sequence,PBM E-score
1,AAACGGAT,0.259
2,AGCGAACT,0.00922
3,GGTGCCGA,0.288
4,AGCGCGCG,0.196
5,CTGCGAAG,-0.175
6,TAGTGCAA,0.0577
7,AAGCGGCC,0.282
8,CTCGCCAA,0.0165
9,CGAGGCGC,0.456
10,CAGATTGC,0.057
11,CAGTGGGG,-0.239
12,CCCTCGTA,-0.0643
13,ACCGCCGC,0.389
14,ACTCCCAG,-0.264
15,GCATAGAA,0.133
16,ACGTGGCA,0.152
17,GCGCCTTA,0.399
18,AGGCGCTA,0.358
19,CAATAACC,0.0421
20,AGTAGCTA,-0.16
21,ATTGAGGC,0.146
22,CCCACGGG,-0.166
23,GCCTTGCA,0.33
24,ACGTGCCT,0.278
25,GCGGCGTA,0.433

row,Sequence,PBM E-score
1,TCGGCGAA,-0.0263
2,TGAGCGAA,0.0336
3,CACGCATC,0.0489
4,GAAGCTGC,-0.188
5,AGATCCTG,-0.32
6,ATCATAAC,0.161
7,GCCATTGA,0.226
8,ACAAGGCA,0.315
9,ATCTCCTA,-0.214
10,CCGCCGTC,0.255
11,GAGATAGA,-0.0115
12,GAACGGCC,0.233
13,AGGACGGC,0.324
14,TAGCAGGA,-0.226
15,CCCACGGC,0.417
16,TACTGCGA,-0.159
17,ACCGTGCA,-0.0437
18,ACCGGCAG,-0.121
19,CCCGTATA,0.12
20,CAGGCACA,-0.259
21,ACGCGCTC,0.105
22,CATGCCCA,-0.249
23,ACCCGTTC,0.0622
24,CCTCCTCG,-0.21
25,CATGCACA,0.0872

row,Sequence,PBM E-score
1,AAAGCAAC,0.0791
2,GCCTTTCC,0.381
3,TTCGGCAA,0.088
4,ACCCATAC,-0.0919
5,ACGGCGGG,0.289
6,AATGCCTC,0.308
7,GACGCCGA,0.304
8,CAAAACGG,0.308
9,ATAGTTTG,0.121
10,GACGGCAC,0.453
11,CGGCGATA,0.395
12,CTGCGGTA,0.0752
13,GTTCAAGA,0.0574
14,ATAGTTCG,0.0223
15,CCACCTAG,-0.373
16,GTCGCAAC,-0.0752
17,AAGCGGCG,0.458
18,AGACTTTC,-0.256
19,GCATTTCC,0.146
